Results taken from PubChem BioAssay (NCATS).
Results filed as inconclusive are left out. Calls of active or inactive are those of the source. Calls come from the whole dose curve; as a rule, active = well fitted curve in the direction sought with a large enough effect; inconclusive = small, poorly fitted or top-dose-only effect, or another doubt; inactive = no such curve, though single readings can be large; an effect the other way counts as inactive or inconclusive.

Columns and labels:
[1] = tested on: Zika virus NS2B-NS3 protease (linked construct); assay: Primary screen NINDS Rhodamine qHTS for Zika virus inhibitors (AID 1347160); note: potency is the fitted concentration of half-maximal effect; nearly all actives have a fitted effect of over 55% in size
Method in brief: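 Rhodamine110-peptide cleavage (1.5 µM substrate) by 25 nM linked NS2B-NS3 enzyme at pH 8.0 (Tris, Tween 20), after 15 min RT preincubation with compounds; 15-min fluorescence change normalized to controls and Hill-fitted.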

[2] = OV-KATE Cancer Cell Toxicity qHTS against the NCATS CANVASS Library (AID 1347345)
Method in brief: (§1)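 Viability read-out: CellTiter-Glo luminescence after 72 h compound exposure at 37 °C/5% CO2. Cells plated at 1000/well, 4 h pre-incubation; 11-point titration. Bortezomib served as control.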

[3] = HPAF-II Cancer Cell Toxicity qHTS against the NCATS CANVASS Library (AID 1347346); note: series mostly up to about 38 µM; nearly all actives have a fitted effect of over 55% in size
Method in brief: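 First, HPAF-II cells are plated (1000 cells/well) and held 4 h at 37 degrees C. Next, compounds are pin-transferred as an 11-point series. After 72 h, CellTiter-Glo is added and luminescence measured.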

[4] = UWB1.289 Cancer Cell Toxicity qHTS against the NCATS CANVASS Library (AID 1347347); note: series mostly up to about 38 µM; nearly all actives have a fitted effect of over 60% in size
Method in brief: as §1

[5] = OV-SAHO Cancer Cell Toxicity qHTS against the NCATS CANVASS Library (AID 1347348); note: series mostly up to about 38 µM; nearly all actives have a fitted effect of over 55% in size
Method in brief: as §1

[6] = Panc-1005 Cancer Cell Toxicity qHTS against the NCATS CANVASS Library (AID 1347349); note: series mostly up to about 38 µM; nearly all actives have a fitted effect of over 60% in size
Method in brief: as §1

[7] = SW1088 Cancer Cell Toxicity qHTS against the NCATS CANVASS Library (AID 1347350); note: series mostly up to about 38 µM; nearly all actives have a fitted effect of over 75% in size
Method in brief: as §1

[8] = U-118MG Cancer Cell Toxicity qHTS against the NCATS CANVASS Library (AID 1347351); note: series mostly up to about 38 µM
Method in brief: as §1

[9] = COV-362 Cancer Cell Toxicity qHTS against the NCATS CANVASS Library (AID 1347352); note: series mostly up to about 38 µM
Method in brief: (§2)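 First, 1000 cells go into each well and rest for 4 hours. Next, an 11-point dilution range is pinned in. Plates then incubate 72 hours before CellTiter-Glo addition and luminescence reading.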

[10] = A2780 Cisplatin Sensitive Ovarian Cancer Cell Toxicity qHTS against the NCATS CANVASS Library (AID 1347353); note: nearly all actives have a fitted effect of over 60% in size
Method in brief: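 Cells are plated at 750 per well and rest for 4 hours. Compounds are added across eleven concentrations, and incubated 72 hours before ATP is quantified by luminescence.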

[11] = UWB1.289-WTBRCA1 Cancer Cell Toxicity qHTS against the NCATS CANVASS Library (AID 1347354)
Method in brief: as §2

[12] = HEK-293 Cancer Cell Toxicity qHTS against the NCATS CANVASS Library (AID 1347355); note: series mostly up to about 46 µM; nearly all actives have a fitted effect of over 65% in size
Method in brief: as §2

[13] = HPAF-II 24hr Apoptosis Induction qHTS against the NCATS CANVASS Library (AID 1347356)
Method in brief: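 Cells seeded at 500 per well, then compounds pin-transferred in an 11-point concentration series. After 24 hours at 37 degrees C, Caspase-Glo 3/7 was added and luminescence measured following 15 min at room temperature.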

[14] = HEK293 18hr Apoptosis Induction qHTS against the NCATS CANVASS Library (AID 1347357)
Method in brief: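 Luminescent caspase-3/7 signal is measured in HEK293 cells exposed for 18 hours to an 11-point concentration series; doxorubicin serves as the plate control.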

[15] = HPAF-II 12hr Apoptosis Induction qHTS against the NCATS CANVASS Library (AID 1347358)
Method in brief: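 Cells plated at 500 per well are dosed with compound and incubated 12 hours at 37 degrees C. Caspase-Glo 3/7 reagent is added and, after 15 min at room temperature, luminescence proportional to caspase activity is measured.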

[16] = HEK293 24hr Apoptosis Induction qHTS against the NCATS CANVASS Library (AID 1347359)
Method in brief: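 HEK293 cells (500/well, DMEM + 10% FBS) were exposed to compounds in an 11-point series for 24 hours at 37 degrees C, then caspase-3/7 activity was read by Caspase-Glo DEVD luciferase luminescence after 15 min.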

[17] = HPAF-II 18hr Apoptosis Induction qHTS against the NCATS CANVASS Library (AID 1347360)
Method in brief: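 Apoptosis was scored as caspase-3/7 activity in HPAF-II pancreatic cancer cells treated 18 hours with an 11-point concentration series.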

[18] = HEK293 12hr Apoptosis Induction qHTS against the NCATS CANVASS Library (AID 1347361)
Method in brief: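 Apoptosis in HEK293 was scored as caspase-3/7 luminescence following 12 h treatment with a compound concentration series in qHTS format.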

[19] = tested on: NAD(P)H diaphorase (Clostridium kluyveri); assay: Diaphorse counterscreen qHTS: Assay Interference Panel against the NCATS CANVASS Library (AID 1347362)
Method in brief: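 Clostridium kluyveri diaphorase in PBS with 0.01% Tween-20 was preincubated 15 min at room temperature in the dark with compounds (11-point series). Resorufin fluorescence (ex 525/20, em 598/25) was read 5 min after adding resazurin/NADH.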

[20] = biological target: Luciferin 4-monooxygenase (Photinus pyralis) (UniProt P08659); assay: Firefly luciferase counterscreen qHTS: Assay Interference Panel against the NCATS CANVASS Library (AID 1347363); note: series mostly up to about 57 µM
Luciferin 4-monooxygenase (Photinus pyralis), sequence (P08659 whole entry, looked up): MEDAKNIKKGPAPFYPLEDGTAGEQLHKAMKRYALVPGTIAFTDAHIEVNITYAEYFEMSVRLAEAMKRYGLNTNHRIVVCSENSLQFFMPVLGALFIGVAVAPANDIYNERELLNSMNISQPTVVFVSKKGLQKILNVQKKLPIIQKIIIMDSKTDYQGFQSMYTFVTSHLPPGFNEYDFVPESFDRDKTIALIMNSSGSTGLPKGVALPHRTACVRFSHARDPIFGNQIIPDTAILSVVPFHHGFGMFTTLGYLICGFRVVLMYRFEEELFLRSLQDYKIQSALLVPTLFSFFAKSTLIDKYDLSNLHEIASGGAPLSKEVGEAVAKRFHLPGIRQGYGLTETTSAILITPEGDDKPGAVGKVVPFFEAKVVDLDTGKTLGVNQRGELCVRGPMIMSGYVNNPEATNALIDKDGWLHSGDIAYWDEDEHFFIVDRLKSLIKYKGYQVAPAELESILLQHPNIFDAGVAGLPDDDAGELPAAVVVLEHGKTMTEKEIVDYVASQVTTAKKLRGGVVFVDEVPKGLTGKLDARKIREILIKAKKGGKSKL
Method in brief: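 Purified P. pyralis luciferase was added to compounds (11-point series) preincubated 15 min at room temperature with substrate containing 0.013 mM D-luciferin and 0.013 mM ATP; luminescence was read after 5 min.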

[21] = KB-8-5-11 Cancer Cell Toxicity qHTS against the NCATS CANVASS Library (AID 1347364); note: series mostly up to about 46 µM; nearly all actives have a fitted effect of over 75% in size
Method in brief: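 Terse: KB-8-5-11, 500 cells/well, 72 hr, 37C/5% CO2, 11-pt titration, CellTiter-Glo readout; confirmatory runs ± 1uM tariquidar in medium.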

[22] = SDT Cancer Cell Toxicity qHTS against the NCATS CANVASS Library (AID 1347365);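 note: SDT canine glioma cells 500 per well in 1536 well plates; series mostly up to about 46 µM; nearly all actives have a fitted effect of over 60% in size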
Method in brief: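 Cytotoxicity is measured from cellular ATP: compounds in an 11-point concentration series are pinned onto SDT cells, incubated 72 hr at 37C, then CellTiterGlo is added and luminescence read.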

[23] = KB-3-1 Cancer Cell Toxicity qHTS against the NCATS CANVASS Library (AID 1347366); note: series mostly up to about 46 µM; nearly all actives have a fitted effect of over 75% in size
Method in brief: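 Seed KB-3-1 cells at 500/well in DMEM with 10% FBS, add compounds, incubate 72 hr at 37C and 5% CO2, then add CellTiter-Glo and read luminescence after 10 minutes.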

Measured: Potency

C[C@]12CC[C@]3(C1)[C@H](CC2=O)CC(OC(=O)c1ccccc1)[C@H]1[C@@](CO)(C(=O)O)CCC[C@@]13C (stereo partly drawn)
active: [1] 49.3 µM
inactive: all other assays above
